Data from PubChem BioAssay.
Activity calls are given as the source filed them.

Tests used:
[1] = A549 cell viability effects, profiling panel, calcein-AM fluorescence, 48 h, basal (AID 1162); conditions: higher = more signal
[2] = adipocyte viability effects, profiling panel, cell-based, 3T3-L1 adipocytes, calcein-AM fluorescence, 48 h, basal (AID 1163); conditions: 3T3-L1 adipocytes viability, higher = more signal
[3] = HepG2 cell viability effects, profiling panel, calcein-AM fluorescence, 48 h, basal (AID 1164); conditions: higher = more signal
[4] = MM1S cell viability effects, profiling panel, calcein-AM fluorescence, 48 h, basal (AID 1165); conditions: higher = more signal;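 further: viability of MM1S multiple myeloma cells under basal unstimulated conditions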
[5] = basal RPMI8226 viability, no added stimulus, profiling panel, cell-based, calcein-AM fluorescence, 48 h, PK04 Diversity Set (AID 1166); conditions: RPMI8226 myeloma viability, higher = more signal;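 further: cells grown under basal conditions without added stimulus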
[6] = basal HepG2 mitochondrial membrane potential changes, profiling panel, cell-based, JC-1 fluorescence, 24 h, 100 nL compound (AID 1167); conditions: higher = more signal
[7] = basal 3T3-L1 adipocyte mitochondrial potential changes, profiling panel, cell-based, JC-1 fluorescence, 3T3-L1 adipocytes, 24 h, 100 nL compound (AID 1168); conditions: JC-1 mitochondrial fluorescence, higher = more signal, called active from +8 up or from −8 down
[8] = basal RPMI8226 mitochondrial membrane potential changes, profiling panel, cell-based, JC-1 fluorescence, 24 h, 100 nL compound (AID 1169); conditions: RPMI8226 myeloma, JC-1 mitochondrial potential fluorescence, higher = more signal
[9] = basal MM1S mitochondrial membrane potential changes, profiling panel, cell-based, JC-1 fluorescence, 24 h, 100 nL compound (AID 1170); conditions: higher = more signal
[10] = A549 lung cancer cell viability effects, profiling panel, resazurin fluorescence, 24 h, PK04 Diversity Set (AID 1171); conditions: higher = more signal, called active from +8 up or from −8 down
Further: test concentration not given here.

| SMILES | z-score [1] | z-score [2] | z-score [3] | z-score [4] | z-score [5] | z-score [6] | z-score [7] | z-score [8] | z-score [9] | z-score [10] |
| --- | --- | --- | --- | --- | --- | --- | --- | --- | --- | --- |
| CC1CC/C=C\[C@H]2OC34C=CCN(c5ccc(Cl)cc5)C(=O)[C@H]3N(CCCCCCO)C(=O)[C@]4(C)C2C(=O)O1 (stereo not given in full) | 0.943 | -3.94 | 0.606 | 1.88 | -0.368 | 0.232 | 0.115 (inactive) | 1.03 | -0.439 | 0.523 (inactive) |
| COc1ccc(C#Cc2ccc3c(c2)[C@]2(C(=O)N3)[C@H](C(=O)O)[C@H]3C(=O)O[C@H](c4ccccc4)[C@H](c4ccccc4)N3[C@@H]2c2ccccc2OCCO)cc1 | -1.23 | 1.19 | -2.52 | -3.32 | -4.18 | -3.99 | 2.1 (inactive) | -0.823 | -1.3 | -0.435 (inactive) |
| COC(=O)[C@H](Cc1ccc(O)cc1)N[C@@H](/C=C/C1CC1)[C@H](O)Cc1ccccc1 | -0.0547 | -1.21 | 0.192 | -1.69 | -0.192 | -1.82 | -0.177 (inactive) | -0.512 | -1.01 | 0.0243 (inactive) |
| O=C(NCc1ccc(F)cc1)[C@H]1C[C@H]2C(=O)N3CCC[C@H]3C(=O)N2[C@H]1c1ccc(O)cc1 | -0.965 | 0.625 | -0.647 | -0.896 | -0.625 | 0.552 | 0.811 (inactive) | 0.207 | -0.396 | -0.0909 (inactive) |
| COC(=O)[C@]1(Cc2ccccc2)N=C(c2ccc(OCCCO)cc2)O[C@@H]1c1ccccc1CN=[N+]=[N-] | -3.63 | 0.748 | -5.37 | -3.55 | -3.97 | -2.4 | -0.876 (inactive) | -1.12 | -1.34 | -4.59 (inactive) |
| C=CCC(OC(C)=O)[C@@H]1[C@@H](N(Cc2cc3ccccc3o2)C(=O)c2cccc3ccccc23)c2cc(OCCCO)ccc2N1C(=O)c1ccc2ccccc2n1 (stereo not given in full) | 0.375 | 0.756 | 0.601 | -1.14 | -2.01 | 2.42 | -0.961 (inactive) | -0.211 | -0.245 | -0.985 (inactive) |
| [N-]=[N+]=Nc1ccccc1C[C@]1(C(=O)N2CCOCC2)N=C(c2ccc(OCCCO)cc2)O[C@H]1c1ccccc1N=[N+]=[N-] | 0.961 | 0.744 | -0.621 | -1.77 | -2.98 | 1.81 | -0.0199 (inactive) | -1.01 | -2.03 | -2.16 (inactive) |
| CCOC(=O)c1cn(C[C@H](Cc2ccccc2)NC(=O)N[C@H](CO)CCc2oc(C(C)=O)c(C(=O)OC)c2C(=O)OC)nn1 | -0.462 | 1.16 | 0.0702 | -0.0594 | -1.88 | -1 | 0.871 (inactive) | -0.44 | -0.0478 | -0.636 (inactive) |
| O=C(NC1CC1)[C@@H]1c2ccccc2C(=O)N(Cc2cc(C(F)(F)F)cc(C(F)(F)F)c2)[C@H]1c1ccc(CO)cc1 | 1.68 | 1.61 | 0.289 | 0.538 | -1.32 | 0.693 | -0.439 (inactive) | 0.801 | -0.687 | 0.307 (inactive) |
| CCCCC(=C=CC[C@H](O)c1ccc(CO)o1)CCO | -0.231 | -0.652 | 0.115 | -0.562 | -0.0295 | -0.787 | -0.848 (inactive) | -0.0527 | -0.534 | -0.598 (inactive) |
| CC1CC/C=C\[C@H]2OC34C=CCN(c5ccc6ccccc6c5)C(=O)[C@H]3N(C(C)CO)C(=O)[C@@H]4C2C(=O)O1 (stereo not given in full) | -0.326 | -4.43 | 1.05 | 1.6 | -0.311 | 0.333 | 0.0486 (inactive) | 0.195 | -0.532 | -0.0299 (inactive) |
| C=C(CCCC)/C(=C/C[C@H](OC(=O)c1ccncc1)c1ccccc1OCCO)c1cc(C(=O)OC)ccc1OC | -0.0906 | 0.503 | -0.629 | -3.29 | -1.82 | 2.06 | -0.292 (inactive) | -0.262 | 0.732 | 0.613 (inactive) |
| COC(=O)[C@@]1(Cc2ccc(F)cc2)[C@H]2c3cc(C(=O)N(C)C)n(C)c3C[C@H]2CN1C(=O)c1ccccc1 | 0.888 | -0.0909 | -0.408 | -0.364 | -0.119 | 0.216 | -0.574 (inactive) | -0.325 | -0.481 | -0.452 (inactive) |
| O=C(O)[C@H](Cc1ccccc1)n1cc(C2(O)CCCCC2)nn1 | -0.53 | -1.54 | 0.105 | -0.364 | -0.361 | -1.14 | -0.569 (inactive) | 0.791 | -0.417 | 0.0465 (inactive) |
| COCCOC(=O)N1C(=O)[C@@]2(c3ccccc31)[C@H](c1ccc(O)cc1)N1[C@H](c3ccccc3)[C@H](c3ccccc3)OC(=O)[C@H]1[C@@H]2C(=O)N1CCCCCCC1 | -0.438 | -0.688 | 0.313 | -0.474 | -1.26 | -1.25 | -1.07 (inactive) | 0.167 | 0.584 | -0.257 (inactive) |
